Screens as filed in PubChem.
The full list was thinned out, with hits kept by preference.
LmPK inhibitor = qHTS Assay for Inhibitors of Leishmania Mexicana Pyruvate Kinase (LmPK) | Q27686 | Potency, µM (highest dose often 57.5 µM), without a hit: top-dose activity change, negative = inhibition, usual class: inhibitors | 290,000 compounds, 0.37% hits | purified LmPK, Kinase-Glo ATP luminescence, 1 h; note: potency is the fitted concentration of half-maximal effect; % is set by controls: 0 for no effect and ±100 for the full control effect
Target sequence (Q27686 whole entry, looked up): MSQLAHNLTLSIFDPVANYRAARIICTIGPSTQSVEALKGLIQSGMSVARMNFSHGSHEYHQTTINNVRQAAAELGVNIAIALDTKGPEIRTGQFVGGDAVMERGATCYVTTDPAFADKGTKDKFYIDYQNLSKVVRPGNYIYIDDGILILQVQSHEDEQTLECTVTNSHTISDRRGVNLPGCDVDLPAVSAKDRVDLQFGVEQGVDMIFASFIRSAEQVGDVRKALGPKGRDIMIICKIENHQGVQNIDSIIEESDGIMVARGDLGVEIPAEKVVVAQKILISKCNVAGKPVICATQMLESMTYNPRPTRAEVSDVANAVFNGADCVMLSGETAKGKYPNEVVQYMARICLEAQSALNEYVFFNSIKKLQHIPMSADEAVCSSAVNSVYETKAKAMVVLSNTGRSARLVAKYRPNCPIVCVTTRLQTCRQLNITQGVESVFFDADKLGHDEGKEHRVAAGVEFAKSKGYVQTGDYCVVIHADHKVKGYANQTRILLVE
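Kinase-Glo luminescence read after 1 h RT reaction of 0.1 nM LmPK with 0.5 mM PEP and 0.1 mM ADP. Activity scaled between uninhibited and enzyme-free controls.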
SARS PLP yeast = qHTS of Yeast-based Assay for SARS-CoV PLP; S. cerevisiae expressing SARS-CoV PLpro, growth rescue; AID 485353, 2010; 330,000 compounds, 0.19% hits; Potency, µM (series often up to 32.9 µM), inactives show at the highest dose activity, positive = growth rescue, hits mostly activators; calls by dose curve; note: potency is the fitted concentration of half-maximal effect; 0% is about no effect; nearly all actives have a fitted effect of over 55% in size
TbPYK inhibitor = qHTS of Trypanosoma Brucei Inhibitors; AID 624173, 2012; Potency, µM (titrated, usually from 76.8 µM), for inactives: at the highest dose activity, negative = inhibition, most hits filed as inhibitors; pyruvate kinase (Trypanosoma brucei), Q57TT1; 410,000 compounds, 0.12% hits; TbPYK enzyme, Kinase-Glo Plus ATP luminescence, 45 min; note: potency is the fitted concentration of half-maximal effect; % is set by controls: 0 for no effect and ±100 for the full control effect; nearly all actives have a fitted effect of over 50% in size
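Luminescence from Kinase-Glo Plus, added after a 45-minute room-temperature reaction, served as the end-point read-out. The enzyme and substrate were preincubated with compound before ADP (130 uM final) initiated turnover. Concentration-effect curves came from normalized qHTS data.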
Shiga inhibitor = A qHTS for Small Molecule Inhibitors of Shiga Toxin. Vero cells, Shiga toxin protein synthesis inhibition reporter. inhibition, % at 38.7 µM. 290,000 compounds, 9.2% hits; in the data active = inhibition mostly above about 28%, no sharp cut-off; inactive = mostly below about 43%; note: 0% is about no effect
NS1 inh = qHTS Assay for Inhibitors of Influenza NS1 Protein Function. Potency, µM (series often up to 46.1 µM), for inactives: top-dose activity, positive = more growth. 270,000 compounds, 0.4% hits. AID 2326, 2010; calls by dose curve; note: potency is the fitted concentration of half-maximal effect; actives are rising curves; nearly all actives have a fitted effect of over 50% in size
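S. cerevisiae expressing influenza A NS1, grown in glucose, washed, then diluted 1:100 into pH 6.0 -URA galactose medium with 23 nl compound. Growth recovery read as OD600; NS1-free strain serves as control.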
CHX counter = Cycloheximide Counterscreen for Small Molecule Inhibitors of Shiga Toxin; cell reporter, cycloheximide protein synthesis inhibition counterscreen; max response, %; 300,000 compounds, 12% hits; in the data active = max response mostly above about 13%, no sharp cut-off; inactive = mostly below about 14%; note: read at 38.3 µM for the half of the compounds with a filed dose; 0% is about no effect
Starred values were filed as active, the others as inactive; ? = inconclusive; nt = no result given; [ ] = remark or other dose. Unless noted, calls come from the whole dose curve; as a rule, active = well fitted curve in the direction sought with a large enough effect; inconclusive = small, poorly fitted or top-dose-only effect, or another doubt; inactive = no such curve, though single readings can be large; an effect the other way counts as inactive or inconclusive.

SMILES | LmPK inhibitor | SARS PLP yeast | TbPYK inhibitor | Shiga inhibitor | NS1 inh | CHX counter
O=C(Nc1cccc(F)c1)c1ccco1 | -18.2% | 0.3% | -4.9% | 42.4* | -5.2% | 29.2*
Cc1ccc(O)c(/C=N/NC(=O)c2[nH]ncc2Br)c1 | ? | -2.0% | -11.2% | 58.6* | 2.6% | 34.0*
Cc1ccccc1OCC(=O)Nc1ccc2oc(=O)ccc2c1 | 1.8% | -2.2% | 0.4% | 54.1 | nt | 33.2*
COc1cccc2cc(-c3nnc(Nc4c(F)cccc4F)s3)c(=O)oc12 | nt | nt | -7.4% | nt | nt | nt
O=C(CSc1nnc2c(n1)[nH]c1ccccc12)NCc1ccccc1F | -6.3% | -0.6% | 2.2% | -7.2 | 0.2% | -1.3
CCOC(=O)c1cnc2c(-c3ccccc3)cnn2c1C | -8.4% | 0.2% | -6.4% | 91.2* | -2.1% | 39.1*
COC(=O)CCCC1=CC2=C(c3ccccc3)C(=O)C(C)(OC(=O)C3CCCC3)C(=O)C2=CN1CCCOC(C)C (configuration not stated) | -1.4%[11.5 µM] | nt | nt | nt | nt | nt
Cc1ccnc(Nc2nc(-c3ccc(O)cc3)cs2)c1 | -7.1% | -22.3% | -7.6% | 119.8* | -30.4% | 34.6*
CCc1ccc(C(=O)OCC(=O)NC2CCCC2)cc1 | 0.6% | 1.4% | -1.5% | 44.9 | 6.6% | 30.0*
COc1ccc(-c2cc(C(=O)Nc3cccc(C(C)=O)c3)no2)cc1OC | nt | nt | -2.7% | nt | nt | nt
O=C(NCc1cccc(OC(F)(F)F)c1)c1ccc2c(c1)S(=O)(=O)c1cc(Cl)ccc1C2=O | nt | 5.0% | -4.0% | nt | nt | nt
C/C(=N\Nc1nccnc1Cl)c1ccc(Cl)c(Cl)c1 | -0.6% | -3.2% | 4.2% | nt | -13.7% | 28.7*
CCCNC(=O)COc1coc(CN2CCN(c3ccccc3F)CC2)cc1=O | -2.0% | 0.3% | 8.7% | -1.3 | -4.8% | 11.9
O=C(COc1ccccc1Cl)Nc1ccc2oc(=O)ccc2c1 | -1.2% | -9.4% | 5.7% | 31.3 | -9.5% | 11.8
COc1ccc(-c2ccc(CNCCCSc3nnnn3C)o2)cc1Cl | nt | nt | 0.9% | nt | nt | nt
Cc1ccc2nc(NC(=O)C3CC3C)sc2c1 (configuration not stated) | -9.2% | 2.9% | 3.3% | 94.3* | 1.8% | 37.4*
COc1ccc2nc(SCC(=O)NC(C)C)[nH]c2c1 | 0.9% | -0.8% | -4.6% | -4.3 | 3.3% | 6.6
O=C(CSc1nc2c(c(=O)[nH]1)CN(Cc1ccc3c(c1)OCO3)CC2)Nc1ccc(F)cc1 | nt | nt | 0.0% | nt | nt | nt
Cc1ccccc1CN1CCC(CNc2ncnc3onc(-c4ccc(Cl)cc4)c23)CC1 | nt | nt | -1.2% | nt | nt | nt
O=C(c1cc2ccccc2oc1=O)N(Cc1ccccc1F)C1CCS(=O)(=O)C1 (configuration not stated) | 0.4% | 3.8% | -8.2% | 59.8* | 1.4% | 31.0*
COc1ccc(CNC(=O)C(=O)c2cn(CC(=O)N3CCCC3)c3ccccc23)cc1 | -3.2% | 1.0% | 3.9% | 81.2 | 1.2% | 18.5*
O=C(COc1ccccc1Cl)Nc1cccnc1 | 5.6% | -1.8% | -1.2% | 72.8* | -2.8% | 39.6*
O=C(Nc1cccc(F)c1)Nc1ccc2c(c1)CCC2 | 4.1% | -1.1% | -0.2% | 80.0* | -3.9% | 24.5*
CC[C@@H](C(=O)[C@@H](C)[C@@H](O)[C@H](C)CCc1ccc(C)c(O)c1C(=O)O)C1O[C@](CC)(C2CC[C@](O)(CC)[C@H](C)O2)C[C@@H]1C (some centres not stated) | nt | nt | nt | 15.1 | nt | -2.1
Cc1ccc(CSC2=NCCN2S(=O)(=O)c2ccc(F)cc2)cc1 | -6.3% | -11.2% | -3.0% | 15.6 | -36.2% | 12.1
SMILES | LmPK inhibitor | SARS PLP yeast | TbPYK inhibitor | Shiga inhibitor | NS1 inh | CHX counter
CN(C)c1ccc(NC(=S)c2ccccn2)cc1 | 4.47µM* | -26.6% | ? | -13.9 | -34.1% | -4.1
C=CCNC(=S)Nc1ccc(Cl)cc1 | 3.6% | 14.9% | -10.4% | 12.3 | -1.2% | 10.1
O=C(c1cc(COc2ccc(F)cc2Cl)on1)N(CCO)Cc1cccs1 | -9.9% | -3.5% | 0.8% | 48.9 | -25.0% | 19.9*
O=C(N/N=C/c1ccc2c(c1)OCO2)c1sc2cccc(Cl)c2c1Cl | -3.9% | -10.3% | -7.6% | -1.3 | 9.2% | 9.8
CCOc1ccc2nc(N3CCC(C(=O)Nc4nnc(CC)s4)CC3)sc2c1 | -2.1% | -0.8% | -2.6% | 166.6* | 2.3% | 81.4*
COC(=O)CSc1nc2cc(OC)ccc2cc1C#N | 1.1% | -1.1% | 5.6% | 68.0* | -45.2% | 53.0*
Cc1nnc(NC(=O)CSc2nnc(NC(=O)C(C)(C)C)s2)s1 | 1.2% | -1.0% | 12.1% | -5.5 | 1.2% | -9.1
COc1ccc(C2C(C(=O)c3ccco3)=C(O)C(=O)N2c2nnc(C)s2)cc1 (configuration not stated) | 8.8% | -0.7% | -14.9% | 76.0* | 7.9% | 54.9*
COc1ccccc1N1CCN(C(=O)c2oc3ccccc3c2C)CC1 | 1.5% | -1.9% | -0.6% | 11.8 | -27.7% | 5.6
CC1(C(=O)Nc2ccc(Cl)c(Cl)c2)CCN1CCc1ccccc1 (configuration not stated) | nt | nt | 0.8% | nt | nt | nt
O=C(Nc1cccc([N+](=O)[O-])c1)Nc1cccs1 | -0.6% | -7.0% | -6.0% | 37.2 | nt | 32.3*
Cc1cc(C)c2c(N)c(C(=O)Nc3ccccc3Cl)sc2n1 | nt | nt | -8.1% | nt | nt | nt
CCc1ccc(NC(=O)c2ccccc2Br)cc1 | 1.1% | -7.1% | 4.4% | 61.0* | nt | 34.6*
OCCSc1nnc(Nc2ccccc2)s1 | -17.2% | -10.5% | -3.6% | 87.3* | -87.6% | 38.4*
O=C(Oc1ccc(Nc2ncnc3ccccc23)cc1)c1cccnc1 | 0.5% | -0.9% | 1.6% | 37.3 | 1.4% | -2.6
O=C(Cn1cc(S(=O)(=O)c2ccccc2)c(=O)c2cc(Cl)ccc21)Nc1ccc2c(c1)OCO2 | nt | nt | 3.4% | nt | nt | nt
CC(C)(C)NC(=O)C1CCN(C(=O)c2ccco2)CC1 | 1.8% | 1.3% | -4.4% | -3.0 | 15.2% | -7.8
NC(=O)c1ccsc1NC(=O)COC(=O)COc1ccccc1[N+](=O)[O-] | nt | -4.5% | 3.4% | nt | nt | nt
N#C/C(=C/c1ccc(N2CCCCCC2)o1)c1ccc(Cl)cc1 | -1.2% | -26.8% | ? | 22.0 | -120.2% | 26.4
Cc1ccc2nc(NC(=O)C3CCN(c4ncnc5sc(C)c(C)c45)CC3)sc2c1 | -7.6% | -1.9% | 2.3% | 20.6 | 5.8% | 18.2*
CCCS(=O)(=O)NC(=O)C1(C)CCCN(C(=O)c2cccnc2Oc2ccccc2)C1 (configuration not stated) | nt | nt | -11.8% | nt | nt | nt
COc1cccc(CC(=O)OCC(=O)c2cc(OC)c(OC)c(OC)c2)c1 | nt | 0.4% | 7.8% | nt | nt | nt
[O-]/[N+](=C\c1ccco1)c1ccc(Cl)cc1 | -2.5% | -12.8% | 0.0% | 82.3* | -7.1% | 61.2*
CCC(c1nnnn1Cc1cccs1)N1CCN(c2nc3ccccc3s2)CC1 (configuration not stated) | 6.0% | -7.4% | -15.5% | 12.1 | 3.9% | -3.0
CC(C)(C)c1ccc(-c2nc3cc(NC(=O)c4cc5ccccc5o4)ccc3o2)cc1 | nt | nt | -28.6% | nt | nt | nt
